In PubChem BioAssay (Tox21):
Results filed as inconclusive are left out. Active and inactive are the calls of the source. Unless noted, the call rests on the fitted dose curve; in most records, active means well fitted curve in the direction sought with a large enough effect in the repeat runs; inconclusive means weak or mixed curves; inactive means no such curve, though single readings can be large; an effect the other way counts as inactive or inconclusive.

Legend:
[1] = qHTS assay to identify small molecule HDAC inhibitors - cell viability counter screen (AID 1259365); further: series mostly up to about 92 µM; nearly all actives have a fitted effect of over 50% in size
Summary of the method: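 CellTiter-Glo luminescence (30 min, room temperature) reported viability after a 2 h compound exposure at 37 C. Cells: wild-type HCT-116, 1,500 per well, seeded the night before.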

[2] = qHTS assay to identify small molecule agonists of the sonic hedgehog signaling (Shh) pathway (AID 1259368; calls by dose curve;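 further: NIH/3T3-derived 3T3Gli1-Luc cells carrying a stable Gli1-driven firefly luciferase reporter; series mostly up to about 92 µM; nearly all actives have a fitted effect of over 15% in size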)
Summary of the method: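 NIH/3T3-derived 3T3Gli1-Luc cells with stably integrated Gli1-driven firefly luciferase, 2,000 cells/well, compounds added after 4 hr. Incubated 24 hr at 37C, 5% CO2; luminescence read after 30 min with luciferase reagent at room temperature.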

[3] = qHTS assay to identify small molecule antagonists of the sonic hedgehog signaling (Shh) pathway (AID 1259369; calls by dose curve; further: nearly all actives have a fitted effect of over 45% in size)
Summary of the method: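 NIH/3T3-derived Gli1-Luc reporter cells plated 4 h, dosed with compound, then stimulated with conditioned medium for 24 h at 37 C. Firefly luciferase luminescence read after 30 min with detection reagent at room temperature.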

[4] = biological target: Estrogen receptor beta (Homo sapiens) (UniProt Q92731); assay: qHTS assay to identify small molecule antagonists of the estrogen receptor beta (ER-beta) signaling pathway (AID 1259378; active means well fitted inhibition curve with a large enough effect in the signal ratio in the repeat runs, not every such curve was filed as active; the % refers to the signal ratio)
Summary of the method: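 ER-beta-UAS-bla HEK293T cells in 2% charcoal-stripped FBS medium treated with compound plus 1nM final 17-beta-estradiol for 16 hr at 37C. Beta-lactamase reporter read by FRET substrate fluorescence after 2 hours at room temperature.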

[5] = qHTS assay to identify small molecule agonists of the androgen receptor (AR) signaling pathway in the presence of an antagonist - cell viability counter screen (AID 1259379);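 further: MDA-kb2 human breast cancer cells carrying an MMTV luciferase reporter; series mostly up to about 92 µM; nearly all actives have a fitted effect of over 25% in size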
Summary of the method: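 MDA-kb2 cells (MMTV-luciferase, AR/GR), 3,000/well, 5 h attachment, then 3.0 µM nilutamide (final) and compounds at 15 concentrations. Viability by CellTiter-Fluor fluorescence after 16 h at 37 °C, 0% CO2, in the reporter wells.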

[6] = qHTS assay to identify small molecule agonists of the estrogen receptor beta (ER-beta) signaling pathway - cell viability counter screen (AID 1259380); further: nearly all actives have a fitted effect of over 30% in size
Summary of the method: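 ER-beta-UAS-bla HEK293T cells in medium with 2% charcoal-stripped FBS, pre-incubated 6 hr, then treated 16 hr at 37C. Cytotoxicity read in the same wells by CellTiter-Glo luminescence after 30 min at room temperature.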

[7] = qHTS assay to identify small molecule antagonists of the estrogen receptor beta (ER-beta) signaling pathway - cell viability counter screen (AID 1259382); further: series mostly up to about 92 µM; nearly all actives have a fitted effect of over 55% in size
Summary of the method: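 ER-beta-UAS-bla HEK293T cells in 2% charcoal-stripped FBS medium, treated with compound plus 1 nM 17-beta-estradiol for 16 h at 37C. Viability read by CellTiter-Glo luminescence after 30 min at room temperature in the same wells.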

[8] = qHTS assay to identify small molecule agonists or antagonists of the thyroid stimulating hormone receptor (TSHR) signaling pathway - wild type cell line counter screen (AID 1259384; calls by dose curve)
Summary of the method: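 Wild-type Hek293 cells, 800/well, 18 h at 37C, then compound with Ro20-1724 for 30 min RT. cAMP by HTRF (cAMP-d2/anti-cAMP cryptate), 1 h RT, fluorescence read. 15 concentrations, triplicates.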

[9] = biological target: Thyrotropin receptor (Homo sapiens) (UniProt P16473); assay: qHTS assay to identify small molecule antagonists of the thyroid stimulating hormone receptor (TSHR) signaling pathway (AID 1259385; calls by dose curve; further: nearly all actives have a fitted effect of over 20% in size)
Summary of the method: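 TSHR-HEK293 cells (800/well) plated 18 h, then compounds with Ro20-1724 and TSH at 1.5 ng/mL final, 30 min at room temperature. cAMP quantified by HTRF (cAMP-d2/anti-cAMP-cryptate, 1 h); 15 concentrations in triplicate.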

[10] = qHTS assay to identify small molecule agonists of the estrogen receptor alpha (ER-alpha) signaling pathway in the presence of an antagonist - cell viability counter screen (AID 1259386);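 further: series mostly up to about 92 µM; cells exposed to compounds for 22 h at 37 °C before the viability read; nearly all actives have a fitted effect of over 30% in size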
Summary of the method: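 Cell viability in VM7Luc4E2 cells (endogenous full-length ER-alpha) measured by CellTiter-Fluor fluorescence in the same wells as the luciferase screen. Cells pre-cultured 5 days in charcoal-stripped serum, then treated 22 h with compounds at 15 concentrations plus 10.0nM ICI-182,780.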

[11] = biological target: Progesterone receptor (Homo sapiens) (UniProt P06401); assay: qHTS assay to identify small molecule agonists of the progesterone receptor (PR) signaling pathway (AID 1346784; calls by dose curve; further: nearly all actives have a fitted effect of over 30% in size)
Summary of the method: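 Agonist qHTS: compounds pinned onto 3,000 PR-UAS-bla HEK 293T cells per well in charcoal-stripped serum medium, 16hr at 37C, then beta-lactamase activity measured by LiveBLAzer FRET fluorescence after 2 hours at room temperature.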

[12] = qHTS assay to identify small molecule antagonists of the progesterone receptor (PR) signaling pathway - cell viability counter screen (AID 1346798); further: series mostly up to about 92 µM; nearly all actives have a fitted effect of over 50% in size
Summary of the method: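 Cytotoxicity read as CellTiter-Glo luminescence (30 min, room temperature) in the same wells as the beta-lactamase readout. HEK293T PR-UAS-bla cells in charcoal-stripped 2% FBS received compound and R5020, then 16 h at 37C, 5% CO2.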

[13] = qHTS assay to identify small molecule agonists of the progesterone receptor (PR) signaling pathway - cell viability counter screen (AID 1346799; calls by dose curve; further: nearly all actives have a fitted effect of over 45% in size)
Summary of the method: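 Cytotoxicity measured by CellTiter-Glo luminescence (30 min, RT) in the same wells as the PR beta-lactamase agonist read. Those HEK293T cells had 16 h compound treatment at 37 C in 2% charcoal-stripped FBS medium.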

[14] = qHTS assay to identify small molecule agonists of the sonic hedgehog signaling (Shh) pathway - cell viability counter screen (AID 1259366); further: nearly all actives have a fitted effect of over 50% in size
Summary of the method: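 Cytotoxicity counter screen: CellTiter-Fluor reagent added after 23 h compound exposure, then 1 h at 37C and fluorescence read. Cells were 3T3 Gli1-Luc, seeded 2,000 per well and dosed 4 h post-plating.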

[15] = biological target: Progesterone receptor (Homo sapiens) (UniProt P06401); assay: qHTS assay to identify small molecule antagonists of the progesterone receptor (PR) signaling pathway (AID 1346795; active means well fitted inhibition curve with a large enough effect in the signal ratio in the repeat runs, not every such curve was filed as active; the % refers to the signal ratio)
Summary of the method: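 Antagonist mode with agonist R5020 at 1 nM final and 16 hr incubation at 37C. Reporter was beta-lactamase driven by UAS in HEK293T (PR-UAS-bla), 2% charcoal-stripped serum; signal from LiveBLAzer FRET substrate, 2 hr at room temperature.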

[16] = qHTS assay to identify small molecule antagonists of the sonic hedgehog signaling (Shh) pathway - cell viability counter screen (AID 1259367); further: nearly all actives have a fitted effect of over 55% in size
Summary of the method: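 NIH/3T3-derived Gli1-Luc reporter cells, 2,000/well, plated 4 hr before compound addition, then stimulated with conditioned medium for 24 hr at 37C. Viability measured in the same wells by CellTiter-Fluor fluorescence, reagent added at 23 hr for 1 hr.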

[17] = biological target: Estrogen receptor beta (Homo sapiens) (UniProt Q92731); assay: qHTS assay to identify small molecule agonists of the estrogen receptor beta (ER-beta) signaling pathway (AID 1259377; active means well fitted activation curve with a large enough effect in the signal ratio in the repeat runs, not every such curve was filed as active; the % refers to the signal ratio)
Summary of the method: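 Ratiometric beta-lactamase FRET read-out came after 2 h substrate loading at room temperature. It followed 16 h compound treatment at 37C of GripTite HEK293T cells carrying a UAS-bla reporter, plated in 2% charcoal-stripped FBS medium.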

[18] = biological target: Androgen receptor (Homo sapiens) (UniProt P10275); assay: qHTS assay to identify small molecule agonists of the androgen receptor (AR) signaling pathway in the presence of an antagonist (AID 1259381; calls by dose curve; further: nearly all actives have a fitted effect of over 15% in size)
Summary of the method: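 MDA-kb2 cells carrying MMTV-luciferase (AR/GR responsive), 3,000 cells/well, co-treated with 3.0 uM nilutamide final. Compounds at 15 concentrations, 16 hr at 37C without CO2. Luciferase luminescence read after 30 min with ONE-Glo.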

[19] = biological target: Estrogen receptor (Homo sapiens) (UniProt P03372); assay: qHTS assay to identify small molecule agonists of the estrogen receptor alpha (ER-alpha) signaling pathway in the presence of an antagonist (AID 1259383; calls by dose curve; further: top concentration of the series differs between compounds; nearly all actives have a fitted effect of over 15% in size)
Summary of the method: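 VM7Luc4E2 cells express endogenous full-length ER-alpha with an ERE-luciferase reporter and were hormone-deprived for 5 days. Compounds at 15 concentrations were added with 10.0nM ICI-182,780 for 22hr at 37C. Luminescence was read with ONE-Glo.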

Measured: Potency

Sequence of Thyrotropin receptor (Homo sapiens) (P16473 whole entry, looked up): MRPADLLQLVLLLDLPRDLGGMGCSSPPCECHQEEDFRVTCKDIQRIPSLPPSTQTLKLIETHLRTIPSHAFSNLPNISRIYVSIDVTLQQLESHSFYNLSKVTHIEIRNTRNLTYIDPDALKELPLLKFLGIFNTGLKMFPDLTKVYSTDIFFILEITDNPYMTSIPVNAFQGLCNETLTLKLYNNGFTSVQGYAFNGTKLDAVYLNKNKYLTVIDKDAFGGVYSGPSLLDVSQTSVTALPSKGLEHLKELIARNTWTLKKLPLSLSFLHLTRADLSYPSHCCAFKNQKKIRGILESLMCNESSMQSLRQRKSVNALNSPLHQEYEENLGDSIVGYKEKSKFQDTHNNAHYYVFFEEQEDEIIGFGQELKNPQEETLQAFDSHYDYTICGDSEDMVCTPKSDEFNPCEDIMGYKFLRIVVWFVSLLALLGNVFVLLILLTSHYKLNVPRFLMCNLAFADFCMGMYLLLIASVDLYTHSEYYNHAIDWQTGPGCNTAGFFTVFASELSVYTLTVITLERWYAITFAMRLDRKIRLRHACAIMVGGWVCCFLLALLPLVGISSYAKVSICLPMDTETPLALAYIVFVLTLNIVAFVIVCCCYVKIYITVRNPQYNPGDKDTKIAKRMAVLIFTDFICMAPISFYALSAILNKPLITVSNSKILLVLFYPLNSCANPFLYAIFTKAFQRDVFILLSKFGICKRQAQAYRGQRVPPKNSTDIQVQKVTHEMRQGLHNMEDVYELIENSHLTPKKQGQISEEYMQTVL
Sequence of Estrogen receptor (Homo sapiens) (P03372 whole entry, looked up): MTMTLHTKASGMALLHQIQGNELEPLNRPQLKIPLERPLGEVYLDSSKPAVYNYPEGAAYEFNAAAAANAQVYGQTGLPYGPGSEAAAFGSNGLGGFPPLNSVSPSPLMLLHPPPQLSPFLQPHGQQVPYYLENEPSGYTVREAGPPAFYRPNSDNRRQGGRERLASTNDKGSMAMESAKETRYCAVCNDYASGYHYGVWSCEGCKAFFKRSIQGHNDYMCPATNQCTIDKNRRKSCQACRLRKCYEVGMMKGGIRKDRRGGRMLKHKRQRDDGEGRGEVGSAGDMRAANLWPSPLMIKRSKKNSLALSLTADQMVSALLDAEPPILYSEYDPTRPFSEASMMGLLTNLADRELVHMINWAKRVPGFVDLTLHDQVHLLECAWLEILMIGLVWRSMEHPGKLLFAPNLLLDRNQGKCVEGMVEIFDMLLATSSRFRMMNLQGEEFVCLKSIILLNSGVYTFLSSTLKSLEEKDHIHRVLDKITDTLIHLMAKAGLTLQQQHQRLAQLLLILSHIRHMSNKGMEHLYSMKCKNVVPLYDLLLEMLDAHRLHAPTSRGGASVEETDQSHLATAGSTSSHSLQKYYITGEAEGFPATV
Sequence of Progesterone receptor (Homo sapiens) (P06401 whole entry, looked up): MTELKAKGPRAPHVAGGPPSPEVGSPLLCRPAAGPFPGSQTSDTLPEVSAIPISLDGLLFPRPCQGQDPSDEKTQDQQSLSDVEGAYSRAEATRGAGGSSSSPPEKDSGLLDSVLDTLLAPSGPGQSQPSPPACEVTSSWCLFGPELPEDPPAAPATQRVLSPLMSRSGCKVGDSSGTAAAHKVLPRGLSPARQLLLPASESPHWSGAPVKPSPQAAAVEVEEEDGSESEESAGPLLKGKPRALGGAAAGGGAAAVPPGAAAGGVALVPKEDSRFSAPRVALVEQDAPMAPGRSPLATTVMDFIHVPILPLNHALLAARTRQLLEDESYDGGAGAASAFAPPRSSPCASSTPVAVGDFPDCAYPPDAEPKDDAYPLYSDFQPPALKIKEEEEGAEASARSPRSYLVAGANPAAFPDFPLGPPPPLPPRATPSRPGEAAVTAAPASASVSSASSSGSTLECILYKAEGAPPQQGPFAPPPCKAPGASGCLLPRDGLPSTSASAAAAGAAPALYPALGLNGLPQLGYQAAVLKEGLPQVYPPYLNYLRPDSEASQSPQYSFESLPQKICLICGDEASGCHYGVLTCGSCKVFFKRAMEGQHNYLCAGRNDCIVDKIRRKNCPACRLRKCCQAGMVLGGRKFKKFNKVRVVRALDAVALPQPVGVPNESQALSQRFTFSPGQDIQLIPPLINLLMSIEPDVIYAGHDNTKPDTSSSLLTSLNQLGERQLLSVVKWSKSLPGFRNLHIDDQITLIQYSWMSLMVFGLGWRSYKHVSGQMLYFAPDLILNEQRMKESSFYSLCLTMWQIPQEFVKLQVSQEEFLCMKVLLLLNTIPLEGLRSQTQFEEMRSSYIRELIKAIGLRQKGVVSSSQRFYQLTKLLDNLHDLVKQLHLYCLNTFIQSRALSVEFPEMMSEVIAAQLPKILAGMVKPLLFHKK
Sequence of Estrogen receptor beta (Homo sapiens) (Q92731 whole entry, looked up): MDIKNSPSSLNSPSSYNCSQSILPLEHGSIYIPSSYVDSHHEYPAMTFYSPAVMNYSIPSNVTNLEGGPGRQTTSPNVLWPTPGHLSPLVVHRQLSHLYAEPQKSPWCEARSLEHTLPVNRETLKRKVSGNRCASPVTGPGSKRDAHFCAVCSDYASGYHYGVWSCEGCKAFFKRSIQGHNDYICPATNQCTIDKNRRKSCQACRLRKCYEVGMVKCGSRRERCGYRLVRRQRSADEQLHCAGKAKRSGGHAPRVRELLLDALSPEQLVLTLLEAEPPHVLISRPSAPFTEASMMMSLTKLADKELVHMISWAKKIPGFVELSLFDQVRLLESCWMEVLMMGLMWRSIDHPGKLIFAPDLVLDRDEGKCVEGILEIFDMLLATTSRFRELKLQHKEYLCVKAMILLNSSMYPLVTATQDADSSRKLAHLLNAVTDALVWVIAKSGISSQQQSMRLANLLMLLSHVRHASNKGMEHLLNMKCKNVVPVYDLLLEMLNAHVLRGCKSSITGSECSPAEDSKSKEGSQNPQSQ
Sequence of Androgen receptor (Homo sapiens) (P10275 whole entry, looked up): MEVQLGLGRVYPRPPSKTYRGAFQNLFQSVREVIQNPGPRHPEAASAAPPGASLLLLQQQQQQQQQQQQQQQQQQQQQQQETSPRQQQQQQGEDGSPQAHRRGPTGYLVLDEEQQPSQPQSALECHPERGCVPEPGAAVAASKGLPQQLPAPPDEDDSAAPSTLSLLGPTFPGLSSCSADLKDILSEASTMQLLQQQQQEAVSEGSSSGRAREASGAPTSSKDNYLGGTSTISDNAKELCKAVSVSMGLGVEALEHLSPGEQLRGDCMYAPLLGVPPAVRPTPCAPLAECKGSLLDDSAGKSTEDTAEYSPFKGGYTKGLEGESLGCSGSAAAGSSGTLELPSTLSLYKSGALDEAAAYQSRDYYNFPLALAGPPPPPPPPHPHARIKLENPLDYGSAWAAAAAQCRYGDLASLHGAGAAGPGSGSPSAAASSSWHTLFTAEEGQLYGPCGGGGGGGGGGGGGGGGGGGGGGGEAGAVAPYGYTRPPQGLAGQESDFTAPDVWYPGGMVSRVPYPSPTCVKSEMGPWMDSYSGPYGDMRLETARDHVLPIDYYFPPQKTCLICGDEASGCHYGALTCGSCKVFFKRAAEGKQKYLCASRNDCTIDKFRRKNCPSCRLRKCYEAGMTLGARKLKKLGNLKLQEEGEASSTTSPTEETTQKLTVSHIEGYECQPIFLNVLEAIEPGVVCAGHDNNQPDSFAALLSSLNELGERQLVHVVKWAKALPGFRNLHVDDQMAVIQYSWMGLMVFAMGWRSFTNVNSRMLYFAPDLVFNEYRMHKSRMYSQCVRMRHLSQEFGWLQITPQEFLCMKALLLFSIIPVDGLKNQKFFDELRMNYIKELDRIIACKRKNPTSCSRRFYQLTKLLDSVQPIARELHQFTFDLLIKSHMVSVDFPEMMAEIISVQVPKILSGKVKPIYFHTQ

CC(=O)C(C)O (stereo not drawn)
not listed: [14] | [15] | [16] | [17] | [18] | [19]
inactive: all other assays above

O=Cc1cc2ccccc2o1
not listed: [4] | [10] | [12] | [13] | [16] | [17] | [18] | [19]
inactive: all other assays above

Cc1c(Cl)cccc1Cl
not listed: [2] | [12] | [13] | [18] | [19]
inactive: all other assays above

COc1cc(/C=C/C(N)=O)cc(OC)c1OC
not listed: [2]
inactive: all other assays above

Nc1nnnn1-c1ccccc1
not listed: [12] | [17] | [18]
inactive: all other assays above

O=C1CCC(=O)N1Cl
not listed: [11] | [12] | [13] | [16] | [17] | [18]
inactive: all other assays above

Cc1c(C(=O)c2c[nH]n(C)c2=O)ccc(S(C)(=O)=O)c1C1=NOCC1
not listed: [6] | [8] | [9] | [12] | [13] | [14]
inactive: all other assays above

CC(Oc1cc(Cl)ccc1Cl)C(=O)O (stereo not drawn)
not listed: [2] | [8] | [9] | [10] | [19]
inactive: all other assays above

CNCCS(=O)(=O)O
not listed: [17] | [18] | [19]
inactive: all other assays above
